APOBEC3A inh – APOBEC3A ssDNA deaminase inhibitors, primary screen, selectivity assay for APOBEC3G inhibitor project, biochemical, FAM/TAMRA oligo cleavage fluorescence | 330,000 tested, 0.41% active | inhibition, % at 20 µM | recombinant A3A, FAM/TAMRA ssDNA deamination fluorescence | DNA dC->dU-editing enzyme APOBEC-3A (Homo sapiens), P31941;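 active means at least 40% inhibition at 20 µM here, with at most 30% in a related deaminase screen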
A3G deaminase – APOBEC3G DNA deaminase inhibitors, primary screen, biochemical, fluorescence, single-stranded DNA substrate, uHTS; recombinant A3G, ssDNA deamination FAM/TAMRA fluorescence; inhibition, % at 20 µM; 330,000 tested, 0.28% active; AID 493012, 2011;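 active means inhibition of at least 40% at 20 µM, with no more than 30% in the related APOBEC3A deaminase screen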
PABP1 MLLE inh – inhibitors of PABP1 MLLE–PAM2 peptide binding, primary screen, biochemical, fluorescence polarization, FITC-PAM2, GST-MLLE | 360,000 tested, 0.36% active | inhibition, % at 20 µM | Polyadenylate-binding protein 1 (Homo sapiens), P11940; in the data active means inhibition above about 35%, passing the limit was not always enough
Target sequence (P11940 whole entry, looked up): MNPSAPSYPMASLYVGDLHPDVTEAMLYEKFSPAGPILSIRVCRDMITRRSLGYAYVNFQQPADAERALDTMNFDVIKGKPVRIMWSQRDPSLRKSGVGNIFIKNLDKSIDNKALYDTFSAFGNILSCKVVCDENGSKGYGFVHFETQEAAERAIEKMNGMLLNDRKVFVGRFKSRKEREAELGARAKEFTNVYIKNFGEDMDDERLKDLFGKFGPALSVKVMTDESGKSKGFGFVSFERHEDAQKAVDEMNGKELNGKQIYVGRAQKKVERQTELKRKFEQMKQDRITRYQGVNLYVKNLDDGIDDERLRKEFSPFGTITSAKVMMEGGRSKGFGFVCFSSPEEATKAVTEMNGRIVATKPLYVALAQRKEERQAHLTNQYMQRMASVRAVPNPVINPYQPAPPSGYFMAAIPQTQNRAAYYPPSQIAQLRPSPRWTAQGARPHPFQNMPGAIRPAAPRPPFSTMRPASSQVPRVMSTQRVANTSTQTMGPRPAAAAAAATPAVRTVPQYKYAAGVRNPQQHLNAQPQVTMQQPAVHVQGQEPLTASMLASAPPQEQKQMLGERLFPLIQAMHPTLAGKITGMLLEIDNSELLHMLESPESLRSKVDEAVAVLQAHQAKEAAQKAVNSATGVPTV
PABP polyA inh – PABP poly(A) RNA binding inhibitors, primary screen, biochemical, fluorescence polarization, uHTS; Polyadenylate-binding protein 1 (Homo sapiens), P11940; calls only at 35 µM; 290,000 tested, 1% active; AID 2014, 2009;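 further: calls also rest on retests at 20 µM and on dose response follow-up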
PHOSPHO1 block – PubChem AID 1565; recombinant PHOSPHO1, absorbance phosphatase assay; inhibition, % at 13.3 µM; 290,000 tested, 1.1% active; in the data active means inhibition above about 60%
eIF4H inh – human eIF4H binding inhibitors, primary screen, translation initiation inhibitor project, biochemical, uHTS, fluorescence polarization; eIF4H fluorescence polarization binding assay; 290,000 tested, 0.94% active; inhibition, % at 35 µM;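 further: calls also rest on retests at 20 µM and on dose response follow-up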
A3A conf – APOBEC3A deaminase inhibitors, retest, confirmation, selectivity assay for APOBEC3G inhibitor project, biochemical, single concentration, fluorescence readout. 1,400 tested, 63% active. shares compounds with APOBEC3A inh. recombinant A3A, ssDNA deaminase UDG fluorescence assay. inhibition, % at 20 µM;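 active means inhibition reaching a set limit, 80% of the first screen's cutoff, at 20 µM in any replicate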
UDG A3A counter – E. coli UDG inhibitors, confirmation, counter-screen for APOBEC3A inhibitor project, biochemical, single concentration, fluorescence, FAM/TAMRA oligo | shares compounds with APOBEC3A inh | inhibition, % at 20 µM | 1,000 tested, under 10 active | UDG counterscreen, FAM/TAMRA uracil oligo fluorescence
A number is an active result. Shown are actives, neighbours in structure and some others; about 2.6% of the full set was active somewhere. Unless noted, how the calls were made is not given here.

For COc1ccccc1OC(C)C(=O)N1CCN(Cc2ccc3c(c2)OCO3)CC1 (centres undefined) the results were APOBEC3A inh 57.2, A3G deaminase inactive, PABP1 MLLE inh inactive, PABP polyA inh inactive, PHOSPHO1 block inactive, eIF4H inh inactive, A3A conf 48.5 and UDG A3A counter inactive.
Screening O=C(COc1ccc2ccccc2c1)Nc1ccccc1C(=O)O returned APOBEC3A inh inactive, A3G deaminase inactive, PABP1 MLLE inh inactive, PABP polyA inh inactive, PHOSPHO1 block inactive and eIF4H inh inactive.
Screening Cc1[nH]c2ccccc2c1/C=C(\C#N)C(=O)NC(C)c1ccccc1 (centres undefined) returned APOBEC3A inh 41.2, A3G deaminase inactive, PABP1 MLLE inh inactive, PABP polyA inh active, PHOSPHO1 block 94.5, eIF4H inh inactive, A3A conf 72.4 and UDG A3A counter inactive.
`Cc1ccc(C)c(NC(=O)C2CC(O)CN2C(=O)Oc2ccccc2)c1` (centres undefined) gave APOBEC3A inh 53.6, A3G deaminase inactive, PABP1 MLLE inh inactive, PABP polyA inh inactive, PHOSPHO1 block inactive, eIF4H inh inactive, A3A conf 41.0 and UDG A3A counter inactive.
O=C(c1ccc(=O)oc1)N1CCCc2ccccc21 was read as APOBEC3A inh 71, A3G deaminase inactive, PABP1 MLLE inh inactive, PABP polyA inh inactive, PHOSPHO1 block inactive, eIF4H inh inactive and A3A conf 60.
`O=C(NC(Cc1ccccc1)C(=O)O)/C(=C\c1ccco1)NC(=O)c1ccc(Br)cc1` (centres undefined) gave APOBEC3A inh inactive, A3G deaminase inactive, PABP1 MLLE inh inactive, PABP polyA inh inactive, PHOSPHO1 block inactive and eIF4H inh inactive.
For C[n+]1cccc(C2C(C#N)=C(N)Oc3c2ccc2ccccc32)c1 (centres undefined) the results were APOBEC3A inh 41, A3G deaminase inactive, PABP1 MLLE inh inactive, PABP polyA inh active, PHOSPHO1 block inactive, eIF4H inh inactive, A3A conf 31 and UDG A3A counter inactive.
C[C@@H](N)C(=O)NC[C@H]1O[C@@H](n2cnc3c(N)ncnc32)[C@H](O)[C@@H]1O was read as APOBEC3A inh inactive, A3G deaminase inactive and PABP1 MLLE inh inactive.
For O=C(c1ccc(=O)oc1)N1CCOCC1 the results were APOBEC3A inh 95, A3G deaminase inactive, PABP1 MLLE inh inactive, PABP polyA inh active, PHOSPHO1 block inactive, eIF4H inh 88 and A3A conf 84.
For CC(=O)Nc1nnc(SCC(=O)NCC2CCCO2)s1 (centres undefined) the results were APOBEC3A inh 40.8, A3G deaminase inactive, PABP1 MLLE inh inactive, PABP polyA inh inactive, PHOSPHO1 block 86.5, eIF4H inh inactive, A3A conf 39.7 and UDG A3A counter inactive.
For CC(=O)Nc1nnc(SCc2ccc(C(=O)Nc3ccccc3F)cc2)s1 the results were APOBEC3A inh 47.7, A3G deaminase inactive, PABP1 MLLE inh inactive, PABP polyA inh inactive, PHOSPHO1 block inactive, eIF4H inh inactive, A3A conf 52.6 and UDG A3A counter inactive.
Screening C[n+]1c(/C=C/c2ccc(O)cc2)ccc2ccccc21 returned APOBEC3A inh 57, A3G deaminase inactive, PABP1 MLLE inh inactive, PABP polyA inh inactive, PHOSPHO1 block inactive, eIF4H inh inactive, A3A conf 75 and UDG A3A counter inactive.
CN1CCN(S(=O)(=O)c2cccc(C(=O)N3CCN(c4ccccc4F)CC3)c2)CC1 was read as APOBEC3A inh 44, A3G deaminase inactive, PABP1 MLLE inh inactive, A3A conf 45 and UDG A3A counter inactive.
`CCOC(=O)Cn1c2[n+](c3ccccc31)CC(O)CS2` (centres undefined) gave APOBEC3A inh 69.3, A3G deaminase inactive, PABP1 MLLE inh inactive, PABP polyA inh inactive, PHOSPHO1 block inactive, eIF4H inh inactive, A3A conf 85.6 and UDG A3A counter inactive.
Screening COc1ccc(NC(=O)COc2ccccc2C(=O)NCC(c2ccccc2)N(C)C)cc1Cl (centres undefined) returned APOBEC3A inh inactive, A3G deaminase inactive, PABP1 MLLE inh inactive, PABP polyA inh inactive, PHOSPHO1 block inactive and eIF4H inh inactive.
COc1ccc2nc(N3C(=O)C(O)=C(C(=O)c4ccco4)C3c3ccc(C)o3)sc2c1 (centres undefined) was read as APOBEC3A inh inactive, A3G deaminase inactive and PABP1 MLLE inh inactive.
For C=CCOc1ccc(C(=O)Nc2ccccc2C(=O)NCc2cccnc2)cc1 the results were APOBEC3A inh 42.6, A3G deaminase inactive, PABP1 MLLE inh inactive, PABP polyA inh inactive, PHOSPHO1 block inactive, eIF4H inh inactive, A3A conf 33.8 and UDG A3A counter inactive.
`COc1ccccc1NC(=O)c1cc(C(=O)Nc2ccccc2OC)n(C)n1` gave APOBEC3A inh inactive, A3G deaminase inactive and PABP1 MLLE inh inactive.
For CC(C)N1CC(O)=C(c2ccccc2)C1=N the results were APOBEC3A inh 73.9, A3G deaminase inactive, PABP1 MLLE inh inactive, PABP polyA inh inactive, PHOSPHO1 block inactive, eIF4H inh inactive, A3A conf inactive and UDG A3A counter inactive.
Screening COC/C=C/C1=CC2=CC(=O)C(C)(OC(=O)c3cccs3)C(=O)C2=CO1 (centres undefined) returned APOBEC3A inh inactive and A3G deaminase inactive.
`C=CCN(c1ccccc1)S(=O)(=O)c1ccc2c(c1)N(C(C)=O)CCO2` gave APOBEC3A inh inactive, A3G deaminase inactive, PABP1 MLLE inh inactive, PABP polyA inh inactive, PHOSPHO1 block inactive and eIF4H inh inactive.
Screening Cn1cccc2[nH]c(=O)nc1-2 returned APOBEC3A inh 78, A3G deaminase inactive, PABP1 MLLE inh inactive, PABP polyA inh inactive, PHOSPHO1 block inactive, eIF4H inh inactive and A3A conf inactive.
CC(C[N+](C)(C)C)OC(=O)C1(c2ccccc2)CCCC1 (centres undefined) was read as APOBEC3A inh 44, A3G deaminase inactive, PABP1 MLLE inh inactive, PABP polyA inh inactive, PHOSPHO1 block inactive, eIF4H inh inactive, A3A conf 66 and UDG A3A counter inactive.
COc1ccccc1-c1nn2c(-c3ccccc3Cl)nnc2s1 was read as PABP polyA inh inactive, PHOSPHO1 block inactive and eIF4H inh inactive.
`O=C(Nc1ccccc1)c1ccc(CSc2ncccn2)cc1` gave APOBEC3A inh 43.3, A3G deaminase inactive, PABP1 MLLE inh inactive, PABP polyA inh inactive, PHOSPHO1 block inactive, eIF4H inh inactive and A3A conf inactive.
